Structures are written as SMILES. About 83,000 compounds went through this panel and 20% of them were active in at least one assay; those are over-represented in the sample as a whole.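 The test compound was applied at a single concentration to cells in 96-well plates for 48 hours, and percent growth was recorded.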 A number with no mark means an inactive call. Active and inactive are the calls of the source. Rule for the calls: active = growth percent below 10; inactive = the rest.

Our source for the growth values is PubChem BioAssay (NCI).

Assay in all cases: NCI-60 one-dose screen, 48 h (100 = growth as untreated, 0 = no growth, -100 = all killed)
Common to all, as to conditions: 10 µM unless noted

In experiment [1] the test system is SR leukemia.
In experiment [2] the test system is RPMI-8226 leukemia.
Experiment [3] relates to OVCAR-8 ovarian.
Experiment [4] has as its system OVCAR-5 ovarian.
Experiment [5] concerns OVCAR-4 ovarian.
The test system of experiment [6] is IGROV1 ovarian.
The subject of experiment [7] is OVCAR-3 ovarian.
Experiment [8] concerns HS 578T breast.
In experiment [9] the test system is NCI/ADR-RES ovarian.
Experiment [10] relates to T-47D breast.
The subject of experiment [11] is BT-549 breast.
Experiment [12] deals with MDA-MB-435 melanoma.
In experiment [13] the test system is SW-620 colon.
Experiment [14] relates to MCF7 breast.
Experiment [15] deals with HCT-116 colon.
The subject of experiment [16] is HCC-2998 colon.
Experiment [17] concerns KM12 colon.
Experiment [18] relates to SK-OV-3 ovarian.

In the case of `Cc1ccc(S(=O)(=O)N(CC[C@@H]2C[C@H]2c2cc3ccccc3o2)C(=O)NC2CCCCC2)cc1`, the growth in experiment [1] is 100%; in experiment [2], 107%; in experiment [3], 98.8%; in experiment [4] it was 95.7%; in experiment [5] it was 93%; in experiment [6], 95.8%. Besides, the growth in experiment [7] was 104%; in experiment [8], 89.8%; in [9], 86.9%; in [10], 70.9%; in experiment [11], 112%; in experiment [12], 101%. In addition, the growth in experiment [13] was 92.1%; in [14], 93.4%; in [15], 85%; in experiment [16] it was 101%; in experiment [17], 105%.

For `Cc1cc(=O)c2cc3nc(-c4cccnc4)oc3c(Br)c2o1`, the growth in experiment [1] is 70.7%; in [2], 90%; in [3] it was 99.9%; in experiment [4], 90.1%; in experiment [5], 101%; in experiment [18] it was 195%. Moreover, the growth in [7] is 123%; in experiment [8], 116%; in experiment [9], 83.9%; in experiment [10], 201%; in [11], 103%; in experiment [12] it was 107%. The growth was 99.5% in experiment [13]; 94.9% in [14]; 99.9% in experiment [15]; 106% in experiment [16]; 109% in experiment [17].

Turning to `COc1ccc2cc(-c3ccc(C(=O)NN)c(C)n3)ccc2c1`, the growth in experiment [1] is 78.4%; in experiment [2], 101%; in [3] it was 102%; in experiment [4], 91.6%; in [5] it was 90.8%; in experiment [18] it was 95.7%. In addition, the growth in [6] was 101%; in experiment [9], 105%; in experiment [10] it was 79.5%; in experiment [11], 88.9%; in experiment [12], 99.9%; in experiment [13] it was 107%. Also, the growth in experiment [14] is 90.4%; in [15], 93.7%; in [16], 99.6%; in experiment [17], 103%.

As for `O=C(/C=C/C12c3ccccc3C(c3ccccc31)C1C(=O)NC(=O)C12)c1ccc(Cl)cc1` (stereo not given), the growth in experiment [1] is 13.3%; in experiment [2], -10.1% (active); in [3], 16%; in experiment [4], -2.53% (active); in [5], 30.4%; in experiment [6], -38.6% (active). Besides, the growth in experiment [7] is -57.8% (active); in [8], 11.6%; in experiment [9], 4.42% (active); in [10] it was 39.9%; in experiment [11], 9.59% (active); in experiment [12], -19.4% (active). Moreover, the growth is -3.94% (active) in experiment [13], 10.6% in experiment [14], -27.8% (active) in experiment [15] and -67% (active) in experiment [16].

With `COc1ccc2c(c1)/C(=C\c1sc(=S)[nH]c1O)C(C(=O)O)=N2`, the growth was 110% in [1]; 101% in [2]; 99% in experiment [3]; 101% in experiment [4]; 101% in experiment [5]; 107% in experiment [6]. Moreover, the growth in [7] was 98.8%; in [8] it was 94%; in [9] it was 102%; in [10], 94.3%; in experiment [11], 109%; in experiment [12], 100%. The growth is 95.2% in [13]; 97.7% in experiment [14]; 99.6% in [15]; 103% in [16]; 99.6% in experiment [17].

Turning to `O=C1NC(=S)S/C1=C\N1N=C(c2ccc(Cl)cc2)CC1c1ccc(F)cc1` (stereo not given), the growth in experiment [1] was 46.9%; in experiment [2] it was 69.7%; in experiment [3], 81.3%; in experiment [4], 94.7%; in [5] it was 91.4%; in experiment [6], 96.2%. Besides, the growth in experiment [7] was 86.4%; in experiment [8] it was 84.8%; in [9], 87%; in experiment [10] it was 72.2%; in experiment [11], 100%; in experiment [12], 97.2%. The growth was 92.1% in [13]; 71.9% in experiment [14]; 81.9% in experiment [15]; 100% in [16]; 87.4% in experiment [17].

Regarding `O=C1CC(c2ccc3c(c2)OCO3)Nc2cc3c(cc21)OCO3` (stereo not given), the growth was 7.67% (active) in [1]; 16.5% in experiment [2]; 12.7% in experiment [3]; 44.7% in [4]; 49.9% in experiment [5]; 50.4% in experiment [6]. Moreover, the growth in experiment [7] was -5.26% (active); in experiment [8], 19.5%; in [9], 13.5%; in [10], 59.5%; in [11] it was 32.7%; in experiment [12] it was -34.6% (active). Further, the growth in [13] is 25.1%; in experiment [14], 13.9%; in [16], 17.6%; in [17] it was 15.2%.

Take `COc1ccccc1NC(=O)Nc1ccc(-c2nc3ccccc3o2)cc1`: the growth in experiment [1] is 69%; in experiment [2], 96.7%; in experiment [3], 102%; in experiment [4], 104%; in experiment [5], 95.3%; in experiment [6], 104%. In addition, the growth in [7] is 109%; in experiment [8], 99%; in [9], 98.4%; in experiment [10], 68.1%; in [11], 92.3%; in experiment [12], 104%. For the same molecule, the growth in experiment [13] is 111%; in [14], 99%; in [15] it was 93.7%; in experiment [16], 106%; in experiment [17], 105%.

As to `C[C@@H]1C(=O)N(C[C@@H](Cc2ccccc2)NC(=O)OCc2ccccc2)[C@]1(Cc1ccccc1)C(=O)OCc1ccccc1`, the growth was 16.6% in [1]; 19.6% in experiment [2]; 40.2% in experiment [3]; 69.1% in experiment [4]; 1.48% (active) in experiment [5]; 54.5% in [18]. The growth in experiment [6] is 57.4%; in experiment [9], 21%; in experiment [10], 22.3%; in [11], 61.3%; in experiment [12] it was 48.3%; in experiment [13], 40.9%. Besides, the growth is 27% in experiment [14], 34.4% in experiment [15], 72.8% in experiment [16] and 26% in [17].

In the case of `CCCCN1CCN(c2ccc3nc(-c4ccc5nc(-c6cc(OC)c(OC)c(OC)c6)[nH]c5c4)[nH]c3c2)CC1`, the growth in experiment [1] was 10.7%; in [2], 55.9%; in experiment [3], 56.2%; in [4] it was 117%; in [5], 84.4%; in [6] it was 94.2%. The growth is 67% in [7]; 45% in experiment [8]; 102% in [9]; 66% in experiment [10]; 80.2% in [11]; 53.5% in experiment [12]. For the same molecule, the growth is 60.3% in experiment [13]; 19.9% in experiment [14]; 41.1% in experiment [15]; 100% in experiment [16]; 59.3% in [17].

For `C[C@]12CCC(=O)C[C@H]1CC[C@@H]1[C@@H]2CC[C@@]2(C)[C@H]1CC[C@]2(O)C(=O)CO`, the growth in experiment [1] was 106%; in experiment [2], 103%; in experiment [3], 108%; in [4] it was 92.3%; in experiment [18], 105%; in experiment [6] it was 103%. The growth in experiment [7] is 115%; in [8], 99.1%; in experiment [9], 107%; in experiment [10], 99.5%; in experiment [11], 105%; in [12], 102%. The growth in experiment [13] was 108%; in experiment [14], 91.1%; in experiment [15] it was 110%; in experiment [17] it was 110%.

As for `CN(C)CN1CCN(c2ccc3nc(-c4ccc5nc(-c6ccc(C(F)(F)F)cc6)[nH]c5c4)[nH]c3c2)CC1`, the growth was 17.7% in [1]; 19.1% in [2]; 53% in experiment [3]; 114% in [4]; -4.77% (active) in [5]; 78.7% in experiment [6]. Further, the growth in [7] was 89.7%; in experiment [8], 52.8%; in [10], 61.4%; in experiment [11], 86.2%; in [12] it was 40.9%; in [13], 27%. The growth was 9.58% (active) in experiment [14], 23.8% in experiment [15], 84.7% in experiment [16] and 26.5% in experiment [17].

As to `COc1cc(NC(=O)c2cccc(-c3cc(=O)c4c(OC)c(OC)c(OC)cc4o3)c2)cc(OC)c1OC`, the growth in [1] is 29.8%; in experiment [2] it was 0.302% (active); in experiment [3], 30.9%; in [4] it was 86%; in experiment [5], 74.8%; in experiment [6] it was 51.8%. Also, the growth is 9.2% (active) in experiment [8]; 51.1% in [9]; 27% in experiment [11]; 6.36% (active) in [12]; 67% in [13]; 34.3% in experiment [14]. In addition, the growth was 48.6% in experiment [15], 74.1% in experiment [16] and 45.8% in experiment [17].

Turning to `CCC(C)NCc1ccccc1` (stereo not given), the growth in experiment [1] was 104%; in experiment [2] it was 95.7%; in experiment [3], 102%; in experiment [4] it was 114%; in experiment [18], 101%; in [6], 109%. For the same molecule, the growth was 104% in experiment [7]; 105% in [8]; 98.1% in experiment [9]; 89.4% in experiment [10]; 95.2% in experiment [11]; 108% in [12]. The growth in experiment [13] is 101%; in experiment [14], 102%; in [15] it was 91.8%; in experiment [16], 102%; in experiment [17], 100%.

Regarding `CCCCN(CCCC)CCCn1c(=O)c2sc3ncccc3c2n2nnc(-c3ccccc3)c12`, the growth in experiment [1] was 99.2%; in experiment [2], 96.4%; in [3] it was 96.4%; in [4] it was 97.1%; in experiment [5], 103%; in experiment [6], 80.5%. In addition, the growth in experiment [7] was 120%; in experiment [8], 110%; in experiment [11], 124%; in [12], -84.2% (active); in experiment [13], 100%; in [14], 93.2%. Further, the growth in [15] is 83.6%; in experiment [16], 118%; in experiment [17] it was 107%.
